Laboratory results taken from PubChem BioAssay (NCI).
Compounds without any hit were thinned out: in the full panel of roughly 83,000, 20% have a hit.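 A percent growth of 40 corresponds to 60% growth inhibition; 0 means no net growth; -100 means all cells died. Active threshold: below 10.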 Calls of active or inactive are those of the source.

What follows are molecules tested on NCI/ADR-RES ovarian (assay: NCI-60 one-dose screen, 48 h (100 = growth as untreated, 0 = no growth, -100 = all killed)). Settings: 10 µM unless noted.
In the case of `CCC1(NC(=O)c2cc(F)c(F)c(F)c2F)C(=O)NC(=O)N(C(C)C)C1=O` (centres undefined), the growth is reported as 105% (inactive). With `O=C1NC(=O)C(=C/C=C/c2ccccc2)C(=O)N1` the growth was -29.1% (active). In the case of `C[C@]12CCC3[C@@H](C[C@@H]4SC(Nc5ccccc5)=N[C@@]45CC(=O)CC[C@]35C)[C@@H]1CCC2=O` (some centres undefined), the growth is reported as 9.86% (active). `CCCCOCCOP(=O)(OCCOCCCC)OCCOCCCC` was tested, and the growth was 99.7% (inactive). In the case of `Cc1cc[c-]cc1.Fc1c[c-]c(-c2ccccn2)c(F)c1.N#CCC[PH+](CCC#N)c1ccccc1.[Pt+2]`, the growth is reported as 55.3% (inactive). In the case of `CCN(CC)CCn1c(=O)n(C)c2ccccc21`, the growth is reported as 101% (inactive). In the case of `COc1cc2c(cc1OC)[C@@H]1C(=O)c3ccc4c(c3O[C@@H]1CO2)C[C@H](C(C)C)O4`, the growth is reported as 34.9% (inactive). `COC(=O)C12C3C4C1C1C2C3C41NC(=O)c1csc([C@@H](C[C@H](C(C)C)N(C)C(=O)[C@@H](NC(=O)[C@H]2CCCCN2C)C2CC2)OC(C)=O)n1` (some centres undefined) was tested, and the growth was 40.7% (inactive). With `CC[C@H](CC[C@@H](C)[C@H]1CC[C@H]2[C@@H]3CC[C@H]4C[C@]5(CC[C@]4(C)[C@H]3CC[C@]12C)OO[C@](C)(C(F)(F)F)O5)C(C)C` the growth was 98% (inactive). For `CC(C)CCC1C(=O)NC(=O)NC1=O`, the growth was 105% (inactive). With `CN1CCC2(CC1)C(C#N)C(=O)NC(=O)C2C#N` (centres undefined) the growth was 113% (inactive). For `CC(=O)c1cccc(S(=O)(=O)F)c1`, the growth was 96.9% (inactive). `ClCc1ccc(Cl)c(Cl)c1` was tested, and the growth was 106% (inactive). With `COc1cc2c(cc1OC)-c1c3c(cc4c1[C@@H](C2)N(C)CC4)OCO3` the growth was 43.5% (inactive).
